# Assay results published in PubChem BioAssay (EPA / NIEHS).
# Results filed as inconclusive are left out. Active and inactive are the calls of the source. The calls were made as follows, unless noted: active = hit-call score of the fitted dose curve at least 0.9, where 1 is the maximum; inactive = score below 0.9.
# How the values were obtained:
# [1] = biological target: Estrogen-related receptor gamma (Homo sapiens) (UniProt P62508); test: ATG_ERRg_TRANS: Attagene TRANS-FACTORIAL HepG2 Assay for human Estrogen-Related Receptor gamma (ERRg) (AID 2282977; active = hit-call score of the fitted dose curve at least 0.9, where 1 is the maximum;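 also: hits increase reporter signal over DMSO so potencies reflect activators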); conditions: HepG2 Attagene TRANS reporter, ERRg transactivation
# Estrogen-related receptor gamma (Homo sapiens), sequence (P62508 whole entry, looked up, the tested form may be a part): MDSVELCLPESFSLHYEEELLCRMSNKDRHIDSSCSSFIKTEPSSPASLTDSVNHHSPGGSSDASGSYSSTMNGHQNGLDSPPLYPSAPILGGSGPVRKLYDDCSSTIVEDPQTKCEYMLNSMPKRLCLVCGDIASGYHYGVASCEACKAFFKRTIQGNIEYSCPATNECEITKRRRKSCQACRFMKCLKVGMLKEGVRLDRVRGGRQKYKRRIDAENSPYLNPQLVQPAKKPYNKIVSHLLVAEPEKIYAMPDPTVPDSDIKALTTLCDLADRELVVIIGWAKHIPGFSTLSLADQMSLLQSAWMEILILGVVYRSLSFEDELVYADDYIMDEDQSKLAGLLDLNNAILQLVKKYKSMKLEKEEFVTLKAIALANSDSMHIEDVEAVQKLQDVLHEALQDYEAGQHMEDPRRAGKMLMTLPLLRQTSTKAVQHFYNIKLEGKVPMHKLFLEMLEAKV
# Procedure, shortened: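 Transfect HepG2 with multiple GAL4-UAS reporter transcription units; dose chemicals 24 h; isolate RNA, reverse-transcribe with oligo(dT), PCR-amplify, label with 6-FAM, digest with HpaI; size fragments by capillary electrophoresis. DMSO serves as negative control.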
# [2] = biological target: Oxysterols receptor LXR-alpha (Homo sapiens) (UniProt Q13133); test: ATG_LXRa_TRANS: Attagene TRANS-FACTORIAL HepG2 Assay for human Liver X Receptor alpha (LXRa) (AID 2282980; active = hit-call score of the fitted dose curve at least 0.9, where 1 is the maximum); conditions: HepG2 Attagene TRANS reporter, LXRa transactivation
# Procedure, shortened: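 Read-out: reporter transcript levels by RT-PCR plus capillary electrophoresis, fluorescence intensity. Transiently transfected HepG2, exogenous NR-GAL4 chimera, GAL4-UAS reporters; 24 h compound exposure. Activity = increase over DMSO negative control.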
# [3] = biological target: Oxysterols receptor LXR-beta (Homo sapiens) (UniProt P55055); test: ATG_LXRb_TRANS: Attagene TRANS-FACTORIAL HepG2 Assay for human Liver X Receptor beta (LXRb) (AID 2282981; active = hit-call score of the fitted dose curve at least 0.9, where 1 is the maximum); conditions: HepG2 Attagene TRANS GAL4-LXRb reporter, mRNA
# Oxysterols receptor LXR-beta (Homo sapiens), sequence (P55055 whole entry, looked up, the tested form may be a part): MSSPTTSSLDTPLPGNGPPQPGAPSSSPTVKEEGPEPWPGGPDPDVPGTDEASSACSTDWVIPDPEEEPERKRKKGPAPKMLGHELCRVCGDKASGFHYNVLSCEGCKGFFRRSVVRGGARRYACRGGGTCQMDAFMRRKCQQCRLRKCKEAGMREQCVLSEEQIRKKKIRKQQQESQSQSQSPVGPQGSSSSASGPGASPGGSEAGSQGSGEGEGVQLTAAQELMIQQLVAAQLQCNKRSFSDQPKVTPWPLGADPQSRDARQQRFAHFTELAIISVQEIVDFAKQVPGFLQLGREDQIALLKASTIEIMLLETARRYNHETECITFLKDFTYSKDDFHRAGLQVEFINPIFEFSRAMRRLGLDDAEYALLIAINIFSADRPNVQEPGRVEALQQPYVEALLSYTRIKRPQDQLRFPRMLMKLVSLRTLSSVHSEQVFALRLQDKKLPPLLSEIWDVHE
# Procedure, shortened: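 Transient transfection HepG2 (multiplexed RTUs, GAL4-UAS); NR-Gal4 chimera; 24 h exposure; RNA → RT-PCR → 6-FAM primer extension → HpaI → CE; increase vs DMSO.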
# [4] = ATG_M_32_TRANS: Attagene TRANS-FACTORIAL HepG2 Assay for M32 Transcription Factor (Internal Marker) (AID 2282984; active = hit-call score of the fitted dose curve at least 0.9, where 1 is the maximum;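 also: transcript level of a background control reporter unit measured by RT-PCR and capillary electrophoresis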); conditions: HepG2 Attagene TRANS M32 internal marker reporter
# Procedure, shortened: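 Measures reporter mRNA induction in human HepG2 liver cells after 24 h chemical treatment. Transcripts from transiently transfected GAL4-UAS reporter units are amplified, fluorescently labelled and sized by capillary electrophoresis; gain of signal relative to DMSO.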
# [5] = biological target: Nuclear receptor subfamily 4 group A member 2 (Homo sapiens) (UniProt P43354); test: ATG_NURR1_TRANS: Attagene TRANS-FACTORIAL HepG2 Assay for human Nuclear Receptor Related Protein 1 (NURR1) (AID 2282985; active = hit-call score of the fitted dose curve at least 0.9, where 1 is the maximum); conditions: HepG2 Attagene TRANS reporter, mRNA readout
# Nuclear receptor subfamily 4 group A member 2 (Homo sapiens), sequence (P43354 whole entry, looked up, the tested form may be a part): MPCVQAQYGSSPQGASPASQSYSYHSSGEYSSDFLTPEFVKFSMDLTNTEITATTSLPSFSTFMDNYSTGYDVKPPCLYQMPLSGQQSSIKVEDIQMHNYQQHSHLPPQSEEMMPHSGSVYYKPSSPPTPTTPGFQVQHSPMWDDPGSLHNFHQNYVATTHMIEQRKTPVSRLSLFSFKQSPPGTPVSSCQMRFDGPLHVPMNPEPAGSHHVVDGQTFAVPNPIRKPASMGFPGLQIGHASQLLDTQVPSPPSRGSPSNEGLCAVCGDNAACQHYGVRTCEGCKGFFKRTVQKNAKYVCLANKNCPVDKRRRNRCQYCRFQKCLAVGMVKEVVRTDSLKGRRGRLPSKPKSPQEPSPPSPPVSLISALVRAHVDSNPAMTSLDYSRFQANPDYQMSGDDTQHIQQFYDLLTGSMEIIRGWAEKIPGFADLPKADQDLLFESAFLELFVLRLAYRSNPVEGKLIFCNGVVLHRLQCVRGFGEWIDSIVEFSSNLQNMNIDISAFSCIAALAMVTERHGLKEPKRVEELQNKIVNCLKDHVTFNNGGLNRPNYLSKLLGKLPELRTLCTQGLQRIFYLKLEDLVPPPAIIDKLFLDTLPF
# Procedure, shortened: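 Transient transfection of HepG2, human liver cells, with multiple GAL4-UAS reporter transcription units. Cells dosed 24 h, RNA isolated, reverse-transcribed, PCR-amplified, FAM-labelled, HpaI-digested, sized by capillary electrophoresis. DMSO served as negative control.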
# [6] = biological target: Transcriptional activator Myb (Homo sapiens) (UniProt P10242); test: ATG_Myb_CIS: Attagene CIS-FACTORIAL HepG2 Assay for human Myeloblastosis (Myb) Proto-Oncogene Transcription Factor (AID 2282986); conditions: HepG2 Attagene CIS-FACTORIAL Myb reporter transcription; actives raise or lower the signal
# Transcriptional activator Myb (Homo sapiens), sequence (P10242 whole entry, looked up): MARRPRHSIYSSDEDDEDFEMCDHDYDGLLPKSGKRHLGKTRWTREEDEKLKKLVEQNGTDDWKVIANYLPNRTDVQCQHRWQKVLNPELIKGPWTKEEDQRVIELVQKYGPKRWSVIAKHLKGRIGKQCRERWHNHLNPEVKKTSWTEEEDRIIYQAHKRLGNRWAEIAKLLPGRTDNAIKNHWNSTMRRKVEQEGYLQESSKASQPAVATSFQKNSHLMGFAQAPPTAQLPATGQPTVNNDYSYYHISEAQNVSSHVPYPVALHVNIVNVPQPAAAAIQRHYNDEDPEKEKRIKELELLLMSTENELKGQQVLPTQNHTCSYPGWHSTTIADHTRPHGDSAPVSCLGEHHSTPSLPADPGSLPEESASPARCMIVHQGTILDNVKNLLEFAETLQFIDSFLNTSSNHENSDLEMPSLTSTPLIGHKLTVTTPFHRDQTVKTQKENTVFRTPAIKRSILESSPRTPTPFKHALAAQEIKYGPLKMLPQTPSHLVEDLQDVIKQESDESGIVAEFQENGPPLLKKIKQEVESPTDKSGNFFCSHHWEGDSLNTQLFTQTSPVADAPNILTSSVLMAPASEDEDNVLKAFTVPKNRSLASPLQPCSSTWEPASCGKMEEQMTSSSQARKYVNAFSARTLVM
# Procedure, shortened: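 After 24 h of compound dosing, total RNA from transfected HepG2 cells is reverse-transcribed and the reporter sequences amplified, labeled and separated by capillary electrophoresis. Values come from bidirectional fitting against DMSO.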
# [7] = biological target: Nuclear respiratory factor 1 (Homo sapiens) (UniProt Q16656); test: ATG_NRF1_CIS: Attagene CIS-FACTORIAL HepG2 Assay for human Nuclear Respiratory Factor 1 (NRF1) Orphan Gene (AID 2282987); conditions: HepG2 NRF1 cis-element reporter, Attagene multiplex; actives raise or lower the signal
# Nuclear respiratory factor 1 (Homo sapiens), sequence (Q16656 whole entry, looked up): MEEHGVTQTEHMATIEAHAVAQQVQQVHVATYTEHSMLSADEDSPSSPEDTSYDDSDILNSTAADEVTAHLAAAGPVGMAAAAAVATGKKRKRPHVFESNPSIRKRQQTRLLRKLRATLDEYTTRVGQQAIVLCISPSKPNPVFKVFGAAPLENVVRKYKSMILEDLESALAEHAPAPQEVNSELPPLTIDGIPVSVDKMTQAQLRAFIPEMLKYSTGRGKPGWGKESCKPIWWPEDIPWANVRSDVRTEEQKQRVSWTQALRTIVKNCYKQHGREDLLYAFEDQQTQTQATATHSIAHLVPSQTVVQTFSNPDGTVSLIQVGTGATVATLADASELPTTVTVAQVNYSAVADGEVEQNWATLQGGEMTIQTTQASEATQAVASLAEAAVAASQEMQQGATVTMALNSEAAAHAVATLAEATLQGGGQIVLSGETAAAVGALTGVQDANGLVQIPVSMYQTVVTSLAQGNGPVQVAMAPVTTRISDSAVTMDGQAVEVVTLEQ
# Procedure, shortened: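 Measured: fluorescent reporter-specific RT-PCR products from transfected HepG2 cells, separated by capillary electrophoresis. Exposure lasted 24 h. Analysis used bidirectional curve fitting with DMSO as negative control.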
# [8] = biological target: Myc proto-oncogene protein (Homo sapiens) (UniProt P01106); test: ATG_Myc_CIS: Attagene CIS-FACTORIAL HepG2 Assay for human Myelocytomatosis (Myc) Proto-Oncogene Transcription Factor (AID 2282990); conditions: HepG2, Attagene cis-reporter transcription factor activity; actives raise or lower the signal
# Myc proto-oncogene protein (Homo sapiens), sequence (P01106 whole entry, looked up): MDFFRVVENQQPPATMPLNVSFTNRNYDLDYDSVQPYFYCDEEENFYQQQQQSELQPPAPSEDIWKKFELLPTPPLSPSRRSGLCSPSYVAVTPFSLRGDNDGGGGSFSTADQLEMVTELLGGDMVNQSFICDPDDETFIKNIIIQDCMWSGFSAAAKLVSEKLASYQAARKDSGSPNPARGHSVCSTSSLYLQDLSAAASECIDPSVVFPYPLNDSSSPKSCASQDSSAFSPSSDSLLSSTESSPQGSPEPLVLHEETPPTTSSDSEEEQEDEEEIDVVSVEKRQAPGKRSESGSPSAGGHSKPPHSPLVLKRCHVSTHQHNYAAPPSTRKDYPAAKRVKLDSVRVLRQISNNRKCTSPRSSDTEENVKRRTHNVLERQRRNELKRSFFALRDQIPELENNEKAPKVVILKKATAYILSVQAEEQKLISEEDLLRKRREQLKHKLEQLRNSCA
# Procedure, shortened: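 HepG2, transient MRTU transfection (cis promoters, endogenous TFs); 24 h dosing; TriZol RNA → oligo(dT) RT → PCR → 6-FAM primer extension → HpaI cut → CE. Bidirectional fit vs DMSO.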
# [9] = ATG_NRF2_ARE_CIS: Attagene CIS-FACTORIAL HepG2 Assay for human Nuclear Factor Erythroid 2 Related Factor 2 (NFR2) response to Antioxidant Response Elements (ARE) (AID 2282992); conditions: HepG2 Attagene ARE/NRF2 reporter, transcription factor activity; actives raise or lower the signal
# Procedure, shortened: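 Cis-factorial assay: transfected HepG2 reporter library, 24 h dosing, mRNA readout via RT-PCR/CE; DMSO-referenced bidirectional analysis.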
# [10] = ATG_Oct_MLP_CIS: Attagene CIS-FACTORIAL HepG2 Assay for human Octamer-Binding Transcription Factor (Oct) (AID 2282993); conditions: HepG2 Attagene cis-factorial Oct reporter, mRNA; actives raise or lower the signal
# Procedure, shortened: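 HepG2, transient MRTU transfection, cis promoter elements; 24 h dosing; RT-PCR/CE fluorescence read-out of reporter mRNA; fit both directions vs DMSO.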
# [11] = biological target: Cellular tumor antigen p53 (Homo sapiens) (UniProt P04637); test: ATG_p53_CIS: Attagene CIS-FACTORIAL HepG2 Assay for human p53 Transcription Factor (AID 2282994); conditions: HepG2 p53 cis-element reporter, Attagene mRNA; actives raise or lower the signal
# Cellular tumor antigen p53 (Homo sapiens), sequence (P04637 whole entry, looked up): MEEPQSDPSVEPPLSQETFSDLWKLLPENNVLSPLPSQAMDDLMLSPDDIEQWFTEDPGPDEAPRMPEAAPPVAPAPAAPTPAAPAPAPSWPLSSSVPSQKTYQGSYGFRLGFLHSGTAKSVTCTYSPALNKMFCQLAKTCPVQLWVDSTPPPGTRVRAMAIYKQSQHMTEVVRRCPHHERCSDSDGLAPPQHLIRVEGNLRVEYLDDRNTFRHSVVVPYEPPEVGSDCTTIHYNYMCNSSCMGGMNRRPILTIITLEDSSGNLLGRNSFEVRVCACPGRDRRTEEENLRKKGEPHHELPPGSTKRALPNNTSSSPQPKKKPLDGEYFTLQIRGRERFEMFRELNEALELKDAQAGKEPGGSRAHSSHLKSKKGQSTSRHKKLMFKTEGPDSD
# Procedure, shortened: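 Using HepG2 hepatoma cells carrying cis-acting multiplexed reporters, mRNA induction is detected after a 24 h exposure. Gain- and loss-of-signal responses are fitted relative to DMSO-treated cells.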
# [12] = biological target: Glucocorticoid receptor (Homo sapiens) (UniProt P04150); test: ATG_GR_TRANS: Attagene TRANS-FACTORIAL HepG2 Assay for human Glucocorticoid Receptor (GR) (AID 2282978; active = hit-call score of the fitted dose curve at least 0.9, where 1 is the maximum;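 also: activators score as hits since higher reporter transcript over DMSO is fitted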); conditions: HepG2 Attagene TRANS GR reporter, mRNA transcription
# Glucocorticoid receptor (Homo sapiens), sequence (P04150 whole entry, looked up): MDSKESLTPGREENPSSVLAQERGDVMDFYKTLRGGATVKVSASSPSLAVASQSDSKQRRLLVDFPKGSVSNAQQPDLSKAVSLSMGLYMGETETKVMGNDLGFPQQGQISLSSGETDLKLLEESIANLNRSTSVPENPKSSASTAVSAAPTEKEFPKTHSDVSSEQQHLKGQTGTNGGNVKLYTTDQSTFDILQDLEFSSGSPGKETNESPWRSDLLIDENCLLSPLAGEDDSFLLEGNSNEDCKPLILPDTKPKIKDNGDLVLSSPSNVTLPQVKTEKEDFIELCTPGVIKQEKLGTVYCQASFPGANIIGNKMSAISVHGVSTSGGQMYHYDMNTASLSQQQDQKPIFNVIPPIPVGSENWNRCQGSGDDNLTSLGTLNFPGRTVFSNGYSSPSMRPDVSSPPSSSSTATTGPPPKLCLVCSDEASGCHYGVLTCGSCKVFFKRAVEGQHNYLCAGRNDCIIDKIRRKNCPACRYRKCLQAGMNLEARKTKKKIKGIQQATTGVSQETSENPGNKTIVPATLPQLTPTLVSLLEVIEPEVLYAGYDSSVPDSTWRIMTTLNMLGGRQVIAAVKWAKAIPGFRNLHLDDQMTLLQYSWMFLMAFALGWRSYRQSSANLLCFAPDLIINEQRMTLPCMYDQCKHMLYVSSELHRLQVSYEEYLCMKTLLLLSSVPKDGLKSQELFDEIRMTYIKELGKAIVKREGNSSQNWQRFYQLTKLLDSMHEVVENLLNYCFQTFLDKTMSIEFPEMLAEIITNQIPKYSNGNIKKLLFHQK
# Procedure, shortened: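 After 24 h incubation with test chemical, transfected HepG2 cells were lysed for RNA; reporter cDNA was amplified, FAM-labelled, HpaI-digested and sized on a capillary analyser. Signal gain relative to DMSO was scored.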
# [13] = biological target: Bile acid receptor (Homo sapiens) (UniProt Q96RI1); test: ATG_FXR_TRANS: Attagene TRANS-FACTORIAL HepG2 Assay for Farnesoid X Receptor (FXR) (AID 2282979; active = hit-call score of the fitted dose curve at least 0.9, where 1 is the maximum;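 also: hits raise reporter mRNA above DMSO so AC50 marks FXR activation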); conditions: HepG2 Attagene TRANS FXR-GAL4 reporter transcription
# Procedure, shortened: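 Read-out: fluorescent reporter transcripts quantified by capillary electrophoresis after RT-PCR of total RNA. Source cells were HepG2 transiently carrying chimeric NR-GAL4 plus GAL4-UAS reporter units, dosed 24 h. Activity fitted upward relative to DMSO baseline.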
# [14] = ATG_M_06_TRANS: Attagene TRANS-FACTORIAL HepG2 Assay for M06 Transcription Factor (Internal Marker) (AID 2282983; active = hit-call score of the fitted dose curve at least 0.9, where 1 is the maximum); conditions: HepG2 Attagene TRANS M06 internal marker reporter
# Procedure, shortened: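 After a 24 h chemical treatment of transfected HepG2, RNA underwent DNase I treatment, reverse transcription and reporter-specific PCR; labelled, HpaI-digested products were sized by capillary electrophoresis. Signal increase relative to DMSO defined activity.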
# [15] = ATG_NFI_CIS: Attagene CIS-FACTORIAL HepG2 Assay for human Nuclear Factor I (NFI) (AID 2282989); conditions: HepG2 cis-regulatory reporter, NFI response element transcription; actives raise or lower the signal
# Procedure, shortened: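 Cells: human liver HepG2, transiently transfected with promoter-regulated reporter transcription units. Exposure 24 h. Detection: fluorescent RT-PCR products separated by capillary electrophoresis, normalised to DMSO negative control.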
# [16] = biological target: Hepatocyte nuclear factor 4-alpha (Homo sapiens) (UniProt P41235); test: ATG_HNF4a_TRANS: Attagene TRANS-FACTORIAL HepG2 Assay for human Hepatocyte Nuclear Factor 4 alpha (HNF4a) (AID 2282982; active = hit-call score of the fitted dose curve at least 0.9, where 1 is the maximum); conditions: HepG2 HNF4a transactivation reporter, mRNA readout
# Hepatocyte nuclear factor 4-alpha (Homo sapiens), sequence (P41235 whole entry, looked up, the tested form may be a part): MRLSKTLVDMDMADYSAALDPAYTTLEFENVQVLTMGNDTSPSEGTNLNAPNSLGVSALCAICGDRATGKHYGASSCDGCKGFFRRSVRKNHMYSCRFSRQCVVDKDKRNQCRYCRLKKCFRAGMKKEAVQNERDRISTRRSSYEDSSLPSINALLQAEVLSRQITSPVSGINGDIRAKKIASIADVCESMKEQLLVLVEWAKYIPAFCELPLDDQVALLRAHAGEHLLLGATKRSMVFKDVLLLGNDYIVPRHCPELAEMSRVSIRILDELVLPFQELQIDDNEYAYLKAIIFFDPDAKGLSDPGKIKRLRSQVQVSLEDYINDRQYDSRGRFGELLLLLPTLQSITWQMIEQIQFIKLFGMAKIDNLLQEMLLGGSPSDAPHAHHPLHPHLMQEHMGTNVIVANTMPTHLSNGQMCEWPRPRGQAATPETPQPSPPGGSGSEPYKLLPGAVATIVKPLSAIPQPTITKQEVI
# Procedure, shortened: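 Readout is fluorescent reporter-transcript fragments resolved by capillary electrophoresis after RT-PCR from HepG2 cells dosed for 24 h. Cells carried transfected GAL4-UAS reporter constructs measuring exogenous NR-GAL4 chimera activity; DMSO served as baseline.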
# [17] = ATG_NF_kB_CIS: Attagene CIS-FACTORIAL HepG2 Assay for human Nuclear Factor Kappa B (NF-kB) (AID 2282991); conditions: HepG2 Attagene cis-factorial NF-kB reporter mRNA; actives raise or lower the signal
# Procedure, shortened: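 Fluorescence of labelled RT-PCR products separated by capillary electrophoresis gives reporter mRNA levels from transfected HepG2 cells exposed 24 h; values are fitted in both directions relative to DMSO.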
# [18] = BSK_3C_TissueFactor: BioMAP Diversity Plus: 3C Assay for Tissue Factor Biomarker Activity (AID 2282997); conditions: BioMAP 3C HUVEC, tissue factor biomarker readout; actives raise or lower the signal
# Procedure, shortened: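 Human vascular primary cells (umbilical vein endothelium) received test chemical; Tissue Factor was determined by ELISA at 24 h, and both gain and loss of signal versus DMSO were fitted.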
# [19] = BSK_3C_uPAR: BioMAP Diversity Plus: 3C Assay for Urokinase-type plasminogen activator receptor (uPAR) Biomarker Activity (AID 2282998); conditions: BioMAP 3C HUVEC, uPAR biomarker ELISA; actives raise or lower the signal
# Procedure, shortened: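 A multiplexed primary-cell system built on human umbilical vein endothelium was used, with chemical present for 24 h before reading. Cell-surface uPAR was detected by ELISA; signal change in either direction counted against DMSO.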
# [20] = BSK_3C_VCAM1: BioMAP Diversity Plus: 3C Assay for Vascular cell adhesion molecule 1 (VCAM1) Biomarker Activity (AID 2282999); conditions: BioMAP 3C HUVEC, VCAM1 ELISA, cytokine-stimulated; actives raise or lower the signal
# Procedure, shortened: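 Endothelial cells from human umbilical vein are treated with test chemical. At 24 h, VCAM-1 is measured by ELISA, and responses in either direction are fitted relative to DMSO.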
compound,measurement,setting,value
CCCCCCCC(=O)N(C)C,outcome,[1],inactive
same,outcome,[2],inactive
same,outcome,[3],inactive
same,outcome,[4],inactive
same,outcome,[5],inactive
same,outcome,[6],inactive
same,outcome,[7],inactive
same,outcome,[8],inactive
same,outcome,[9],inactive
same,outcome,[10],inactive
same,outcome,[11],inactive
CCCCCCCCOS(=O)(=O)O,outcome,[1],inactive
same,outcome,[12],inactive
same,outcome,[13],inactive
same,outcome,[14],inactive
same,outcome,[4],inactive
same,outcome,[7],inactive
same,outcome,[15],inactive
same,outcome,[8],inactive
same,outcome,[9],inactive
same,outcome,[10],inactive
same,outcome,[11],inactive
COC(=O)C(C)Oc1ccc(Oc2ncc(C(F)(F)F)cc2Cl)cc1 (stereo unspecified),outcome,[1],inactive
same,outcome,[3],inactive
same,outcome,[16],inactive
same,outcome,[14],inactive
same,outcome,[4],inactive
same,outcome,[5],inactive
same,AC50,[7],137000 nM (active)
same,outcome,[15],inactive
same,outcome,[8],inactive
same,outcome,[9],inactive
same,outcome,[11],inactive
O=C(O)CS,outcome,[1],inactive
same,outcome,[12],inactive
same,outcome,[16],inactive
same,outcome,[14],inactive
same,outcome,[5],inactive
same,outcome,[6],inactive
same,outcome,[7],inactive
same,outcome,[15],inactive
same,outcome,[8],inactive
same,outcome,[17],inactive
same,outcome,[9],inactive
same,outcome,[10],inactive
O=C(O)c1cc2ccccc2cc1O,outcome,[1],inactive
same,outcome,[2],inactive
same,outcome,[3],inactive
same,outcome,[16],inactive
same,outcome,[14],inactive
same,outcome,[4],inactive
same,outcome,[5],inactive
same,outcome,[6],inactive
same,outcome,[15],inactive
same,outcome,[8],inactive
same,outcome,[17],inactive
same,outcome,[9],inactive
C=CC(=O)OCC(CO)(COC(=O)C=C)COC(=O)C=C,outcome,[1],inactive
same,outcome,[3],inactive
same,outcome,[16],inactive
same,outcome,[14],inactive
same,outcome,[5],inactive
same,AC50,[6],180000 nM (active)
same,outcome,[7],inactive
same,outcome,[15],inactive
same,outcome,[8],inactive
same,outcome,[9],inactive
same,outcome,[10],inactive
same,AC50,[18],137 nM (active)
same,AC50,[19],443 nM (active)
same,AC50,[20],47.8 nM (active)
